Assay results reported in PubChem BioAssay.
Calls of active or inactive are those of the source.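 Rule for the calls: active = mean inhibition above 46.68%, the untreated control wells mean plus 3 SD; inactive = the rest.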

target: Nuclear receptor coactivator 1 (Homo sapiens) (UniProt Q15788); experiment: SRC1 coactivator transcriptional activity inhibitors, confirmation, cell-based, luminescence, quadruplicate (AID 588820); details: HEK293 GAL4-SRC1 luciferase reporter, at 3.6 µM, hits give high values;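 note: 0% = DMSO wells and 100% = gossypol 36 µM treated wells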
Sequence (Q15788 whole entry, looked up, the tested form may be a part): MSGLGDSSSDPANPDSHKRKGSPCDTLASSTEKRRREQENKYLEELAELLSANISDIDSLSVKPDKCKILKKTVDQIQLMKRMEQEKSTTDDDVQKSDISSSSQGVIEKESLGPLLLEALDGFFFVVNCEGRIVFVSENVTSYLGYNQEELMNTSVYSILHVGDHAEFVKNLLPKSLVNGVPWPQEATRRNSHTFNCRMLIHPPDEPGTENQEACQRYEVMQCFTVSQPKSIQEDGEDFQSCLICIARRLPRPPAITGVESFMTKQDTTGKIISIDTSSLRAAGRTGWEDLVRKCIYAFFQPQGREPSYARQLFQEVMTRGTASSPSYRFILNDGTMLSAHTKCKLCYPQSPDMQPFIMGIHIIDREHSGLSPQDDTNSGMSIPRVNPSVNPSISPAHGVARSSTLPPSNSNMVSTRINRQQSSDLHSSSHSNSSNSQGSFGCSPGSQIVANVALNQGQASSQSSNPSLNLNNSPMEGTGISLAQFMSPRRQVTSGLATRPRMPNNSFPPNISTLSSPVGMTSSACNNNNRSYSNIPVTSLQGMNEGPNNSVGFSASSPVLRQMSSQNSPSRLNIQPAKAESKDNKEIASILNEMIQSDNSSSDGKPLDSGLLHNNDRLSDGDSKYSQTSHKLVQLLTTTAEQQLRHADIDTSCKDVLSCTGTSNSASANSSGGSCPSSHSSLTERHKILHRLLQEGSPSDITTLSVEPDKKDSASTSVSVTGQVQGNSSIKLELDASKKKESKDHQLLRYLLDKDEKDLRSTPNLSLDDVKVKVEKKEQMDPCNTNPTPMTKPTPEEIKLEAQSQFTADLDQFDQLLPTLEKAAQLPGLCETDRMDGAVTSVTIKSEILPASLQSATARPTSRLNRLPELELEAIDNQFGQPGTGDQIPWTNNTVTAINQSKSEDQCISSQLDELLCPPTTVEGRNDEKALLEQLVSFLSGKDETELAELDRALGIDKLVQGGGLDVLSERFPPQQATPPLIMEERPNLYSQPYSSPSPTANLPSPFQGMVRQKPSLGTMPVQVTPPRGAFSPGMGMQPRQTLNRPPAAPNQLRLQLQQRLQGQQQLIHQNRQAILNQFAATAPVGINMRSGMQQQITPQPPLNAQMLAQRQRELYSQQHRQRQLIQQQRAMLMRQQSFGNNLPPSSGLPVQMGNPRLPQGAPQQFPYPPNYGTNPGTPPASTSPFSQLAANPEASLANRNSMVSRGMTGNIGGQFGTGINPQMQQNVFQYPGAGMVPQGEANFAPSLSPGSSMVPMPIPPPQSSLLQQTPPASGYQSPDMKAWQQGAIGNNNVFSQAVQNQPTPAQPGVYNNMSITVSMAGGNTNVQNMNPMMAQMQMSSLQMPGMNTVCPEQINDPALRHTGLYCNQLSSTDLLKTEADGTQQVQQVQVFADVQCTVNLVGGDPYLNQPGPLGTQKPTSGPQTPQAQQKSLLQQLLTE

inhibition, inactive:
CCOP(=O)(OCC)C(NC(=O)c1cccs1)c1ccccc1 (stereo unspecified) -44.8%
c1cncc(CNC2CCCc3ccccc32)c1 (stereo unspecified) 0.67%
CC1CCN(C(=O)c2scc3c2OCCO3)CC1 18.3%
CCN(CC)S(=O)(=O)c1ccc(N2CCOCC2)c(NC(=O)c2cc(-c3ccccn3)nc3ccccc23)c1 -32%
Cn1ncc(Cl)c1C(=O)NCc1cc(C(C)(C)C)n[nH]1 -8.52%
CN(C)C(=O)c1cccc(-c2cnc3cccnn23)c1 -7.49%
COc1ccc(-n2c(NNC(C)=O)nc3sc4c(c3c2=O)CCCC4)cc1 23.4%
CSc1ccc(CN2CCN(C(=O)CC(C)C)CC2)cc1 -3.21%
COc1ccc(CCN(C)C(=O)c2cc(S(=O)(=O)N3CCCCC3)ccc2Cl)cc1OC -9.24%
CC(Oc1ccc(F)cc1)C(=O)Nc1cc(S(=O)(=O)N2CCCCC2)ccc1N1CCOCC1 (stereo unspecified) -3.38%
COc1ccc(-c2nc(N3CCOCC3)nc3n[nH]c(N)c23)cc1 5.53%
CCOC(=O)N1CCC(N(CCN(C)C)C(=S)Nc2ccccc2OCC)CC1 -21.5%
CC1(C)Cc2nc(N)c(=O)sc2C1 -1.79%
Cc1ccc(OCCN2CCN(C(=O)CCC(=O)Nc3nnc(CC(C)C)s3)CC2)cc1 2.56%
Cc1c(C(=O)NCC2COc3ccccc3O2)oc2ccc(S(=O)(=O)N3CCOCC3)cc12 (stereo unspecified) -7.47%
O=C(CNC(=O)Cc1ccccc1)N=Nc1c(O)n(Cc2ccc3c(c2)OCO3)c2ccccc12 3.52%
